Inconclusive results are not listed. Calls of active or inactive are those of the source. Calls come from the whole dose curve; as a rule, active = well fitted curve in the direction sought with a large enough effect in the repeat runs; inconclusive = weak or mixed curves; inactive = no such curve, though single readings can be large; an effect the other way counts as inactive or inconclusive.
Assays:
[1] = qHTS RealTime-Glo MT Cell Viability Assay in HEK293 cells - 16 hour (AID 1224872); note: nearly all actives have a fitted effect of over 50% in size; note: potency is the fitted concentration of half-maximal effect; for activity change, negative = cytotoxicity: top concentration of the series differs between compounds
How it was run: (§1)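 Homogeneous bioluminescent viability format in HEK293 cells (600 cells/well). Following 5 h at 37 C/5% CO2, 23 nL compound was pintooled; the signal was measured repeatedly during 40 h incubation.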

[2] = qHTS RealTime-Glo MT Cell Viability Assay in HepG2 cells - 8 hour (AID 1224873); note: nearly all actives have a fitted effect of over 55% in size; note: potency is the fitted concentration of half-maximal effect
How it was run: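 HepG2 cells mixed with RealTime-Glo MT reagents (NanoLuc plus cell-permeant prosubstrate) were seeded at 600 cells/well, incubated 5 h at 37 C/5% CO2, then pinned with compounds in DMSO; nonlytic luminescence tracked viability during 40 h treatment.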

[3] = qHTS RealTime-Glo MT Cell Viability Assay in HEK293 cells - 40 hour (AID 1224874); settings: RealTime-Glo luminescence; max response: stronger effect = lower value; note: nearly all actives have a fitted effect of over 50% in size; note: potency is the fitted concentration of half-maximal effect
How it was run: (§2)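 600 HEK293 cells per well, dispensed already mixed with RealTime-Glo MT reagents. Compound dosing came 5 h later. The same wells were read for luminescence at 0, 8, 16, 24, 32 and 40 h of exposure at 37 C.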

[4] = A CellTox Green Cytotoxicity Assay to monitor cytotoxicity in HEK293 cells - 24 hour (AID 1224875); note: series mostly up to about 77 µM; nearly all actives have a fitted effect of over 45% in size
How it was run: (§3)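 Dead-cell fluorescence measured kinetically: asymmetric cyanine dye, HEK293, 600 cells/well, 5 h settle, 23 nL cpd/DMSO, 37 C, reads 0–40 h every 8 h.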

[5] = qHTS RealTime-Glo MT Cell Viability Assay in HepG2 cells - 32 hour (AID 1224877); note: nearly all actives have a fitted effect of over 55% in size
How it was run: (§4)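 Cell number in HepG2 cultures estimated from NanoLuc luminescence generated by metabolic reduction of a prosubstrate by living cells. The homogeneous, nonlytic format allowed repeated reads at 0, 8, 16, 24, 32 and 40 h of compound exposure.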

[6] = A CellTox Green Cytotoxicity Assay to monitor cytotoxicity in HepG2 cells - 24 hour (AID 1224878); note: nearly all actives have a fitted effect of over 45% in size
How it was run: (§5)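 First, HepG2 cells (600/well) mixed with reagent were plated; second, after 5 h at 37 C they received compounds via pintool; third, fluorescence was measured at 0 h through 40 h at 8 h intervals.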

[7] = A CellTox Green Cytotoxicity Assay to monitor cytotoxicity in HepG2 cells - 40 hour (AID 1224879); note: nearly all actives have a fitted effect of over 40% in size; note: potency is the fitted concentration of half-maximal effect
How it was run: as §5

[8] = qHTS RealTime-Glo MT Cell Viability Assay in HEK293 cells - 0 hour (AID 1224880); note: top concentration of the series differs between compounds; nearly all actives have a fitted effect of over 45% in size
How it was run: as §2

[9] = A CellTox Green Cytotoxicity Assay to monitor cytotoxicity in HEK293 cells - 32 hour (AID 1224881); note: nearly all actives have a fitted effect of over 40% in size
How it was run: as §3

[10] = A CellTox Green Cytotoxicity Assay to monitor cytotoxicity in HepG2 cells - 0 hour (AID 1224882); note: nearly all actives have a fitted effect of over 35% in size
How it was run: as §5

[11] = A CellTox Green Cytotoxicity Assay to monitor cytotoxicity in HepG2 cells - 32 hour (AID 1224883); note: nearly all actives have a fitted effect of over 50% in size; note: potency is the fitted concentration of half-maximal effect
How it was run: as §5

[12] = A CellTox Green Cytotoxicity Assay to monitor cytotoxicity in HEK293 cells - 8 hour (AID 1224884); note: nearly all actives have a fitted effect of over 35% in size
How it was run: as §3

[13] = qHTS RealTime-Glo MT Cell Viability Assay in HepG2 cells - 16 hour (AID 1224885); note: nearly all actives have a fitted effect of over 50% in size; note: potency is the fitted concentration of half-maximal effect
How it was run: as §4

[14] = qHTS RealTime-Glo MT Cell Viability Assay in HEK293 cells - 24 hour (AID 1224886); note: nearly all actives have a fitted effect of over 50% in size; note: potency is the fitted concentration of half-maximal effect; for activity change, negative = cytotoxicity: top concentration of the series differs between compounds
How it was run: as §1

[15] = qHTS RealTime-Glo MT Cell Viability Assay in HEK293 cells - 8 hour (AID 1224887); note: nearly all actives have a fitted effect of over 50% in size; note: potency is the fitted concentration of half-maximal effect; for activity change, negative = cytotoxicity: top concentration of the series differs between compounds
How it was run: as §2

[16] = A CellTox Green Cytotoxicity Assay to monitor cytotoxicity in HEK293 cells - 16 hour (AID 1224888); note: nearly all actives have a fitted effect of over 35% in size
How it was run: as §3

[17] = qHTS RealTime-Glo MT Cell Viability Assay in HepG2 cells - 0 hour (AID 1224889); note: nearly all actives have a fitted effect of over 50% in size; note: potency is the fitted concentration of half-maximal effect
How it was run: as §4

[18] = A CellTox Green Cytotoxicity Assay to monitor cytotoxicity in HepG2 cells - 8 hour (AID 1224890); note: nearly all actives have a fitted effect of over 45% in size
How it was run: as §5

[19] = qHTS assay to identify small molecule antagonists of the estrogen receptor alpha (ER-alpha) signaling pathway using the BG1 cell line in the presence of 0.1 nM 17-beta-estradiol - cell viability counter screen (AID 1259241); note: nearly all actives have a fitted effect of over 40% in size; note: potency is the fitted concentration of half-maximal effect
How it was run: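 Live-cell protease activity (CellTiter-Fluor fluorescence, 30 min) was read in the same wells after VM7Luc4E2 cells had been exposed to compounds with 0.1 nM 17beta-estradiol for 22 hr at 37C.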

[20] = A CellTox Green Cytotoxicity Assay to monitor cytotoxicity in HepG2 cells - 16 hour (AID 1224876); note: nearly all actives have a fitted effect of over 45% in size
How it was run: as §5
% is set by controls: 0 for no effect and ±100 for the full control effect.

CC(=O)Oc1ccc(C(=C2CCCCC2)c2ccc(OC(C)=O)cc2)cc1
inactive: Potency [1] | Potency [2] | max response [3] 4.82% | Potency [4] | Potency [5] | Potency [6] | Potency [7] | Potency [8] | Potency [9] | Potency [10] | Potency [11] | Potency [12] | Potency [13] | Potency [14] | Potency [15] | Potency [16] | Potency [17] | Potency [18] | Potency [19]

O=C(CCC1CCN(Cc2ccccc2)CC1)c1ccc2c(c1)NCCCC2
active: Potency [1] 9.52 µM | Potency [3] 9.52 µM | Potency [14] 9.52 µM | Potency [15] 9.52 µM
inactive: Potency [2] | Potency [4] | Potency [20] | Potency [5] | Potency [6] | Potency [8] | Potency [10] | Potency [12] | Potency [13] | Potency [16] | Potency [17] | Potency [18]

CCOC(=O)/C=C/C(=O)O
inactive: Potency [1] | Potency [2] | max response [3] 16.2% | Potency [4] | Potency [20] | Potency [6] | Potency [7] | Potency [8] | Potency [9] | Potency [10] | Potency [11] | Potency [12] | Potency [13] | Potency [14] | Potency [15] | Potency [16] | Potency [17] | Potency [18]

CC(=O)CC(c1ccc([N+](=O)[O-])cc1)c1c(O)c2ccccc2oc1=O (configuration not stated)
inactive: Potency [1] | Potency [2] | max response [3] -4.65% | Potency [4] | Potency [5] | Potency [6] | Potency [7] | Potency [10] | Potency [11] | Potency [12] | Potency [13] | Potency [14] | Potency [15] | Potency [16] | Potency [17] | Potency [18] | Potency [19]

C[Si](NC1CCCCC1)(NC1CCCCC1)NC1CCCCC1
inactive: Potency [1] | Potency [2] | max response [3] -24.6% | Potency [4] | Potency [5] | Potency [6] | Potency [7] | Potency [8] | Potency [10] | Potency [11] | Potency [12] | Potency [13] | Potency [14] | Potency [15] | Potency [16] | Potency [17] | Potency [18] | Potency [19]

OC(CCCN1CCCCC1)(c1ccccc1)c1ccccc1
inactive: Potency [1] | Potency [2] | max response [3] 0.842% | Potency [4] | Potency [20] | Potency [6] | Potency [7] | Potency [8] | Potency [10] | Potency [11] | Potency [12] | Potency [13] | Potency [14] | Potency [16] | Potency [17] | Potency [18]

ON(Cc1ccccc1)Cc1ccccc1
inactive: Potency [1] | Potency [2] | max response [3] 4.01% | Potency [4] | Potency [20] | Potency [6] | Potency [8] | Potency [9] | Potency [10] | Potency [11] | Potency [12] | Potency [13] | Potency [14] | Potency [16] | Potency [17] | Potency [18] | Potency [19]

CCOC(=O)[C@@H](C)Oc1ccc(Oc2nc3ccc(Cl)cc3o2)cc1
active: Potency [1] 21.9 µM | Potency [2] 7.76 µM | Potency [3] 21.9 µM | Potency [13] 8.71 µM | Potency [14] 21.9 µM | Potency [15] 21.9 µM
inactive: Potency [4] | Potency [20] | Potency [6] | Potency [7] | Potency [8] | Potency [9] | Potency [10] | Potency [11] | Potency [12] | Potency [16] | Potency [17] | Potency [18] | Potency [19]

c1ccc(COCc2ccccc2)cc1
inactive: Potency [1] | Potency [2] | max response [3] 16.4% | Potency [4] | Potency [20] | Potency [6] | Potency [7] | Potency [8] | Potency [9] | Potency [10] | Potency [11] | Potency [12] | Potency [13] | Potency [14] | Potency [15] | Potency [16] | Potency [17] | Potency [18]

CCNC(=O)N1CCN(CCCC(c2ccc(F)cc2)c2ccc(F)cc2)CC1
active: Potency [1] 16.9 µM | Potency [3] 16.9 µM | Potency [7] 21.3 µM | Potency [11] 21.3 µM | Potency [14] 16.9 µM | Potency [19] 26.6 µM
inactive: Potency [2] | Potency [4] | Potency [20] | Potency [5] | Potency [8] | Potency [9] | Potency [10] | Potency [12] | Potency [13] | Potency [16] | Potency [17] | Potency [18]

[O]=[Bi]
inactive: activity change, negative = cytotoxicity [1] 3.35% [at 6.97 µM] | viability change, negative = cytotoxic [2] 0.919% [at 6.97 µM] | max response [3] 3.42% | activity change [4] -2.05% [at 6.97 µM, stronger effect = higher value] | cytotoxicity increase [20] -7.67% [at 6.97 µM] | cytotoxicity [6] -9.9% [at 6.97 µM] | activity change, negative = cytotoxicity [8] 1.4% [at 6.97 µM] | cytotoxicity increase [9] -0.855% [at 6.97 µM] | cytotoxicity [10] 1.27% [at 6.97 µM] | cytotoxicity increase [11] -9.49% [at 6.97 µM] | cytotoxicity increase [12] -5.25% [at 6.97 µM] | activity change, negative = cytotoxic [13] 1.05% [at 6.97 µM] | activity change, negative = cytotoxicity [15] 1.28% [at 6.97 µM] | activity change [16] -2.4% [at 6.97 µM, stronger effect = higher value] | activity change, negative = cytotoxicity [17] 1.28% [at 6.97 µM] | cytotoxicity increase [18] 2.13% [at 6.97 µM] | activity change, negative = cytotoxicity [19] -2.05% [at 8.39 µM]

C/C(=N/NC(=O)c1ccncc1)C(=O)O
inactive: Potency [1] | Potency [2] | max response [3] 0.452% | Potency [4] | Potency [5] | Potency [6] | Potency [7] | Potency [8] | Potency [9] | Potency [11] | Potency [12] | Potency [13] | Potency [14] | Potency [15] | Potency [16] | Potency [17] | Potency [18] | Potency [19]

CC(C)CCCC(=O)O
inactive: Potency [1] | Potency [2] | max response [3] -12.3% | Potency [4] | Potency [20] | Potency [6] | Potency [7] | Potency [8] | Potency [9] | Potency [10] | Potency [11] | Potency [12] | Potency [13] | Potency [15] | Potency [16] | Potency [17] | Potency [18] | Potency [19]

CCCCC(=O)O[C@]1(C(=O)CO)CC[C@H]2[C@@H]3CCC4=CC(=O)CC[C@]4(C)[C@H]3[C@@H](O)C[C@@]21C
inactive: Potency [1] | Potency [2] | max response [3] -24% | Potency [4] | Potency [5] | Potency [6] | Potency [7] | Potency [9] | Potency [10] | Potency [11] | Potency [12] | Potency [13] | Potency [14] | Potency [15] | Potency [16] | Potency [18] | Potency [19]
active: Potency [17] 9.52 µM
